From the supplement of paper PMC8728848
The full list was thinned out, with the strongest signals kept by preference.

Tests used:
Assay in all cases: glycan array binding signal (z-score within array); higher = stronger binding
Conditions in all cases: glycan notation: IUPAC condensed, linker removed
[1] = target: Fuc(a1-2)Gal(b1-4)GlcNAc(b1-2)Man(a1-3)[Fuc(a1-2)Gal(b1-4)GlcNAc(b1-2)Man(a1-6)]Man(b1-4)GlcNAc(b1-4)GlcNAc
Summary of the method: (§1)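 Arrays were curated from the Consortium for Functional Glycomics database, 3228 in total, and kept only where the protein sequence was available. Binding is expressed as a within-array Z-score. This score was averaged across arrays of the same protein sequence at different concentrations or buffers and across linkers, and negative values can be read as non-binding.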

[2] = target: Fuc(a1-2)Gal(b1-4)GlcNAc(b1-2)[Fuc(a1-2)Gal(b1-4)GlcNAc(b1-4)]Man(a1-3)[Fuc(a1-2)Gal(b1-4)GlcNAc(b1-2)Man(a1-6)]Man(b1-4)GlcNAc(b1-4)GlcNAc
Summary of the method: as §1

[3] = target: Fuc(a1-2)Gal(b1-4)GlcNAc(b1-3)Gal(b1-4)GlcNAc(b1-2)Man(a1-3)[Fuc(a1-2)Gal(b1-4)GlcNAc(b1-3)Gal(b1-4)GlcNAc(b1-2)Man(a1-6)]Man(b1-4)GlcNAc(b1-4)GlcNAc
Summary of the method: as §1

[4] = target: Fuc(a1-2)Gal(b1-4)[Fuc(a1-3)]GlcNAc(b1-3)Gal(b1-4)[Fuc(a1-3)]GlcNAc(b1-3)Gal(b1-4)[Fuc(a1-3)]GlcNAc
Summary of the method: as §1

[5] = target: Fuc(a1-2)Gal6S(b1-3)GlcNAc6S
Summary of the method: as §1

[6] = target: Fuc(a1-2)[GalNAc(a1-3)]Gal(b1-4)GlcNAc(b1-3)Gal(b1-4)GlcNAc
Summary of the method: as §1

[7] = target: Fuc(a1-2)[GalNAc(a1-3)]Gal(b1-4)GlcNAc(b1-3)GalNAc
Summary of the method: as §1

[8] = target: Fuc(a1-2)[GalNAc(a1-3)]Gal(b1-4)[Fuc(a1-3)]GlcNAc
Summary of the method: as §1

[9] = target: Fuc(a1-3)[GalNAc(b1-4)]GlcNAc
Summary of the method: as §1

[10] = target: Gal(a1-3)Gal(b1-4)GlcNAc(b1-2)Man(a1-3)[Gal(a1-3)Gal(b1-4)GlcNAc(b1-2)Man(a1-6)]Man(b1-4)GlcNAc(b1-4)GlcNAc
Summary of the method: as §1

[11] = target: Gal(a1-3)GalNAc
Summary of the method: as §1

[12] = target: Gal(a1-4)Gal(b1-4)GlcNAc(b1-2)Man(a1-3)[Gal(a1-4)Gal(b1-4)GlcNAc(b1-2)Man(a1-6)]Man(b1-4)GlcNAc(b1-4)GlcNAc
Summary of the method: as §1

[13] = target: Gal(b1-3)GalNAc(a1-3)[Fuc(a1-2)]Gal(b1-4)GlcNAc
Summary of the method: as §1

[14] = target: Gal(b1-3)GlcNAc(a1-3)Gal(b1-4)GlcNAc
Summary of the method: as §1

[15] = target: Gal(b1-3)GlcNAc(b1-2)Man(a1-3)[Gal(b1-3)GlcNAc(b1-2)Man(a1-6)]Man(b1-4)GlcNAc(b1-4)GlcNAc
Summary of the method: as §1

[16] = target: Gal(b1-4)GlcNAc(a1-6)Gal(b1-4)GlcNAc
Summary of the method: as §1

[17] = target: Gal(b1-4)GlcNAc(b1-2)Man(a1-3)[Gal(b1-4)GlcNAc(b1-2)Man(a1-6)]Man(b1-4)GlcNAc(b1-4)GlcNAc
Summary of the method: as §1

[18] = target: Gal(b1-4)GlcNAc(b1-2)[Gal(b1-4)GlcNAc(b1-6)]Man(a1-6)[Gal(b1-4)GlcNAc(b1-2)Man(a1-3)]Man(b1-4)GlcNAc(b1-4)[Fuc(a1-6)]GlcNAc
Summary of the method: as §1

[19] = target: Gal(b1-4)GlcNAc(b1-3)Gal(b1-4)GlcNAc
Summary of the method: as §1

[20] = target: Gal(b1-4)GlcNAc(b1-3)Gal(b1-4)GlcNAc(b1-2)[Gal(b1-4)GlcNAc(b1-3)Gal(b1-4)GlcNAc(b1-6)]Man(a1-6)[Gal(b1-4)GlcNAc(b1-3)Gal(b1-4)GlcNAc(b1-2)Man(a1-3)]Man(b1-4)GlcNAc(b1-4)GlcNAc
Summary of the method: as §1

[21] = target: Gal(b1-4)GlcNAc(b1-3)Gal(b1-4)GlcNAc(b1-3)Gal(b1-4)GlcNAc
Summary of the method: as §1

[22] = target: Gal(b1-4)GlcNAc(b1-3)Gal(b1-4)GlcNAc(b1-3)GalNAc
Summary of the method: as §1

[23] = target: Gal(b1-4)GlcNAc(b1-3)Gal(b1-4)GlcNAc(b1-3)[Gal(b1-4)GlcNAc(b1-3)Gal(b1-4)GlcNAc(b1-6)]GalNAc
Summary of the method: as §1

[24] = target: Gal3S(b1-3)[Fuc(a1-4)]GlcNAc
Summary of the method: as §1

[25] = target: Gal3S(b1-4)[Fuc(a1-3)]Glc6S
Summary of the method: as §1

[26] = target: Gal6S(b1-3)GlcNAc
Summary of the method: as §1

[27] = target: GalNAc(b1-4)GlcNAc(b1-2)Man(a1-3)[GalNAc(b1-4)GlcNAc(b1-2)Man(a1-6)]Man(b1-4)GlcNAc(b1-4)GlcNAc
Summary of the method: as §1

[28] = target: GlcNAc(a1-4)Gal(b1-4)GlcNAc(b1-3)Gal(b1-4)GlcNAc
Summary of the method: as §1

[29] = target: GlcNAc(b1-2)Man(a1-3)[GlcNAc(b1-2)Man(a1-6)]Man(b1-4)GlcNAc(b1-4)GlcNAc
Summary of the method: as §1

[30] = target: GlcNAc(b1-2)[GlcNAc(b1-6)]Man(a1-6)[GlcNAc(b1-2)Man(a1-3)]Man(b1-4)GlcNAc(b1-4)GlcNAc
Summary of the method: as §1

[31] = target: GlcNAc(b1-2)[GlcNAc(b1-6)]Man(a1-6)[GlcNAc(b1-2)Man(a1-3)]Man(b1-4)GlcNAc(b1-4)[Fuc(a1-6)]GlcNAc
Summary of the method: as §1

[32] = target: GlcNAc(b1-3)Gal(b1-4)GlcNAc(b1-2)Man(a1-3)[GlcNAc(b1-3)Gal(b1-4)GlcNAc(b1-2)Man(a1-6)]Man(b1-4)GlcNAc(b1-4)[Fuc(a1-6)]GlcNAc
Summary of the method: as §1

[33] = target: GlcNAc(b1-3)Gal(b1-4)GlcNAc(b1-3)Gal(b1-4)GlcNAc(b1-3)Gal(b1-4)GlcNAc(b1-3)Gal(b1-4)GlcNAc(b1-2)Man(a1-3)[GlcNAc(b1-3)Gal(b1-4)GlcNAc(b1-3)Gal(b1-4)GlcNAc(b1-3)Gal(b1-4)GlcNAc(b1-3)Gal(b1-4)GlcNAc(b1-2)Man(a1-6)]Man(b1-4)GlcNAc(b1-4)[Fuc(a1-6)]GlcNAc
Summary of the method: as §1

[34] = target: GlcNAc(b1-3)Gal(b1-4)GlcNAc(b1-3)[GlcNAc(b1-3)Gal(b1-4)GlcNAc(b1-3)]GalNAc
Summary of the method: as §1

[35] = target: GlcNAc(b1-6)GalNAc
Summary of the method: as §1

[36] = target: Man(a1-2)Man(a1-3)[Man(a1-2)Man(a1-6)]Man
Summary of the method: as §1

[37] = target: Man(a1-3)[Man(a1-6)]Man(b1-4)GlcNAc(b1-4)GlcNAc
Summary of the method: as §1

[38] = target: Neu5Ac(a2-3)Gal(b1-3)GlcNAc(b1-2)Man(a1-3)[Neu5Ac(a2-3)Gal(b1-3)GlcNAc(b1-2)Man(a1-6)]Man(b1-4)GlcNAc(b1-4)GlcNAc
Summary of the method: as §1

[39] = target: Neu5Ac(a2-3)Gal(b1-3)[GlcNAc(b1-6)]GalNAc
Summary of the method: as §1

[40] = target: Neu5Ac(a2-3)Gal(b1-4)[Fuc(a1-3)]GlcNAc(b1-6)[Neu5Ac(a2-3)Gal(b1-3)]GalNAc
Summary of the method: as §1

[41] = target: Neu5Ac(a2-3)[Neu5Ac(a2-6)]GalNAc
Summary of the method: as §1

[42] = target: Neu5Ac(a2-6)Gal(b1-4)GlcNAc(b1-2)Man(a1-3)Man(b1-4)GlcNAc(b1-4)GlcNAc
Summary of the method: as §1

[43] = target: Neu5Ac(a2-6)Gal(b1-4)GlcNAc(b1-2)Man(a1-3)[Man(a1-6)]Man(b1-4)GlcNAc(b1-4)GlcNAc
Summary of the method: as §1

[44] = target: Neu5Ac(a2-6)Gal(b1-4)GlcNAc(b1-2)Man(a1-3)[Neu5Ac(a2-3)Gal(b1-4)GlcNAc(b1-2)Man(a1-6)]Man(b1-4)GlcNAc(b1-4)GlcNAc
Summary of the method: as §1

[45] = target: Neu5Ac(a2-6)Gal(b1-4)GlcNAc(b1-2)Man(a1-3)[Neu5Ac(a2-6)Gal(b1-4)GlcNAc(b1-2)Man(a1-6)]Man(b1-4)GlcNAc(b1-4)[Fuc(a1-6)]GlcNAc
Summary of the method: as §1

[46] = target: Neu5Ac(a2-6)Gal(b1-4)GlcNAc(b1-2)Man(a1-6)[Gal(b1-4)GlcNAc(b1-2)Man(a1-3)]Man(b1-4)GlcNAc(b1-4)GlcNAc
Summary of the method: as §1

[47] = target: Neu5Ac(a2-6)Gal(b1-4)GlcNAc(b1-2)[Neu5Ac(a2-6)Gal(b1-4)GlcNAc(b1-4)]Man(a1-3)[GlcNAc(b1-4)][Neu5Ac(a2-6)Gal(b1-4)GlcNAc(b1-2)[Neu5Ac(a2-6)Gal(b1-4)GlcNAc(b1-6)]Man(a1-6)]Man(b1-4)GlcNAc(b1-4)GlcNAc
Summary of the method: as §1

[48] = target: Neu5Ac(a2-6)Gal(b1-4)GlcNAc(b1-6)[Gal(b1-3)GlcNAc(b1-3)]Gal(b1-4)Glc
Summary of the method: as §1

B1: RBMC2 (Vibrio cholerae) (protein)
chain: KISVRSGFAIDAIGASASTLVGGTGGNLNAAVNVKDIKAIDLTWGKYYWGGYHLLALDFRMSNGSVISMGSKNYAYSKQTERFTVPAGSRIKGIKAWTAGWLLDGVQFELA
[1]
  glycan array binding signal (z-score): 1.19
[2]
  glycan array binding signal (z-score): 0.016
[3]
  glycan array binding signal (z-score): 3.69
[4]
  glycan array binding signal (z-score): -0.273
[5]
  glycan array binding signal (z-score): -0.121
[6]
  glycan array binding signal (z-score): -0.171
[7]
  glycan array binding signal (z-score): -0.327
[8]
  glycan array binding signal (z-score): -0.4
[9]
  glycan array binding signal (z-score): -0.311
[10]
  glycan array binding signal (z-score): 3.79
[11]
  glycan array binding signal (z-score): -0.276
[12]
  glycan array binding signal (z-score): 4.07
[13]
  glycan array binding signal (z-score): -0.258
[14]
  glycan array binding signal (z-score): -0.3
[15]
  glycan array binding signal (z-score): 3.3
[16]
  glycan array binding signal (z-score): -0.466
[17]
  glycan array binding signal (z-score): -0.184
[18]
  glycan array binding signal (z-score): 0.211
[19]
  glycan array binding signal (z-score): -0.235
[20]
  glycan array binding signal (z-score): -0.097
[21]
  glycan array binding signal (z-score): -0.368
[22]
  glycan array binding signal (z-score): -0.363
[23]
  glycan array binding signal (z-score): -0.254
[24]
  glycan array binding signal (z-score): -0.327
[25]
  glycan array binding signal (z-score): -0.305
[26]
  glycan array binding signal (z-score): -0.328
[27]
  glycan array binding signal (z-score): 1.47
[28]
  glycan array binding signal (z-score): -0.281
[29]
  glycan array binding signal (z-score): 3.67
[30]
  glycan array binding signal (z-score): -0.232
[31]
  glycan array binding signal (z-score): -0.178
[32]
  glycan array binding signal (z-score): 3.51
[33]
  glycan array binding signal (z-score): 1.92
[34]
  glycan array binding signal (z-score): -0.222
[35]
  glycan array binding signal (z-score): -0.19
[36]
  glycan array binding signal (z-score): -0.48
[37]
  glycan array binding signal (z-score): 4.41
[38]
  glycan array binding signal (z-score): -0.017
[39]
  glycan array binding signal (z-score): -0.155
[40]
  glycan array binding signal (z-score): -0.025
[41]
  glycan array binding signal (z-score): -0.245
[42]
  glycan array binding signal (z-score): -0.132
[43]
  glycan array binding signal (z-score): 12.3
[44]
  glycan array binding signal (z-score): 3.39
[45]
  glycan array binding signal (z-score): 3.57
[46]
  glycan array binding signal (z-score): 3.52
[47]
  glycan array binding signal (z-score): -0.425
[48]
  glycan array binding signal (z-score): -0.398
